Only some compounds are listed: those with a hit (about 18% of all), similar ones and a draw of the others.
DT40 TDP1 no CPT: qHTS for Inhibitors of human tyrosyl-DNA phosphodiesterase 1 (TDP1): qHTS in cells in absence of CPT; AID 686978, 2013; Potency, µM (titrated, usually from 46.2 µM), usual class: inhibitors; 420,000 compounds, 15% hits; DT40 Tdp1-/- hTDP1 cells, no CPT, ATP luminescence, 48 h; note: nearly all actives have a fitted effect of over 55% in size
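Luminescent ATP content (CellTiter-Glo) served as the growth readout. Knockout chicken DT40 cells expressing human TDP1 were exposed to compounds without camptothecin for a minimum 48 hr at 37 °C.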
Gal4-VP16 FLuc: VP16 counterscreen qHTS for inhibitors of ROR gamma transcriptional activity | Drosophila S2 Gal4-VP16 UAS-luciferase, luminescence, 20 h | Potency, µM (titrated, usually from 53.6 µM), actives largely listed as inhibitors | 310,000 compounds, 3.5% hits | AID 2546, 2010;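 note: Gal4-VP16 expression switched on by copper sulfate through the metallothionein promoter; nearly all actives have a fitted effect of over 50% in size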
RORgamma inh: qHTS for inhibitors of ROR gamma transcriptional activity. Potency, µM (doses to about 53.6 µM), hits mostly inhibitors. Nuclear receptor ROR-gamma (Mus musculus), P51450. AID 2551, 2010. Drosophila S2 Gal4-RORgamma UAS-luciferase reporter, 20 h. 310,000 compounds, 5.4% hits; note: nearly all actives have a fitted effect of over 60% in size
Target sequence (P51450 whole entry, looked up, the tested form may be a part): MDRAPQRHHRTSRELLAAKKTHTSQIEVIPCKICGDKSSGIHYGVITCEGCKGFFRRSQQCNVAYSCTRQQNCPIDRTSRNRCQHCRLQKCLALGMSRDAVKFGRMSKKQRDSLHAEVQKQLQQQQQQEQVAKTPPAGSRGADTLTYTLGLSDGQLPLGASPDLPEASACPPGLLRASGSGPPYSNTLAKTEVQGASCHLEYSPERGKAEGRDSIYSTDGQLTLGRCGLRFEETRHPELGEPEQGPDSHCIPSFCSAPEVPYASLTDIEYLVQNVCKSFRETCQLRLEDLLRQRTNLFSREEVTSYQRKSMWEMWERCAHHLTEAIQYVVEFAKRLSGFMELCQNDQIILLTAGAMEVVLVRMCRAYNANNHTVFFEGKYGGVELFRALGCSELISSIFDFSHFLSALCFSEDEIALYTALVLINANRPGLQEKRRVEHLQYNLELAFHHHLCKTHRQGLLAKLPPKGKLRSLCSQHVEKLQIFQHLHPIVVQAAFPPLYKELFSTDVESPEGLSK
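ROR gamma transcriptional activity was tracked as Gal4-UAS luciferase output in stably transfected Drosophila Schneider cells, with compound added 1 hr before 700 uM copper sulfate induction and a 20 hr ambient-temperature incubation.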
TDP1 cell CPT: qHTS for Inhibitors of human tyrosyl-DNA phosphodiesterase 1 (TDP1): qHTS in cells in presence of CPT. chicken DT40 Tdp1-/-;hTDP1 cells + 20 nM CPT, ATP luminescence, 48 h. 420,000 compounds, 12% hits. Potency, µM (titrated, usually from 46.2 µM), usual class: inhibitors; note: nearly all actives have a fitted effect of over 55% in size
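Chicken DT40 Tdp1-/- cells complemented with human TDP1, 400 cells/well, exposed to compounds plus 20 nM camptothecin for at least 48 h at 37 C; viability read as ATP content by CellTiter-Glo luminescence.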
LDHA block: qHTS assay for inhibitors of human lactate dehydrogenase | 480,000 compounds, 0.15% hits | L-lactate dehydrogenase A chain (Homo sapiens), P00338 | purified LDHA, NADH/diaphorase-resazurin fluorescence; stronger effect = lower value | activity change, % (values are at about 110 or 230 µM); in the data active = activity change below about -30%; inconclusive = mostly about -25% to -30%
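Remaining NADH was detected by diaphorase (0.133 mg/mL) converting 37 µM resazurin to fluorescent resorufin, read at 0 and 20 minutes. The preceding 5-minute room-temperature reaction used 2 nM LDHA, 0.2 mM sodium pyruvate and 0.06 mM NADH at pH 7.4.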
IL-1B inflam inh: qHTS for Inhibitors of Inflammasome Signaling: IL-1-beta AlphaLISA Primary Screen. THP-1 LPS/ATP IL-1B secretion, AlphaLISA, 16 h; stronger effect = lower value. 360,000 compounds, 4.7% hits. AID 743279, 2014. activity change, % at 57.5 µM; in the data active = activity change below about -50%; inconclusive = mostly about -30% to -49%
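Secreted IL-1B measured by AlphaLISA bead assay after 16 h compound exposure of THP-1 cells; compounds (final up to 57.5 uM) added 1 h before LPS (250 ng/mL) and ATP (1.25 mM) stimulation; lower signal means less secretion.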
Each line names hits and unclear results; the compound was inactive in the other large screens. Unless noted, calls come from the whole dose curve; as a rule, active = well fitted curve in the direction sought with a large enough effect; inconclusive = small, poorly fitted or top-dose-only effect, or another doubt; inactive = no such curve, though single readings can be large; an effect the other way counts as inactive or inconclusive.

CCOc1ccc2nc(NC(=O)C3=NN(c4ccccc4)C(=O)CC3)sc2c1	DT40 TDP1 no CPT 26µM, RORgamma inh 2.8µM, TDP1 cell CPT inconclusive
CCN(Cc1ccccc1)c1ccc(/C=N/NC(=S)Nc2cc(S(=O)(=O)N(C)C)ccc2C)cc1	none (no result: DT40 TDP1 no CPT, Gal4-VP16 FLuc, RORgamma inh, TDP1 cell CPT, IL-1B inflam inh)
COc1ccc(/C=N/NC(=O)Cn2nc(C)c([N+](=O)[O-])c2C)cc1	DT40 TDP1 no CPT inconclusive, TDP1 cell CPT 12µM
Cn1cc(CNCCCn2ncc3ccccc32)c(-c2ccccc2F)n1	DT40 TDP1 no CPT inconclusive, TDP1 cell CPT inconclusive
CCN(C(=O)Cn1cc(C(=O)c2ccc(F)cc2)c(=O)c2ccc(C)nc21)c1cccc(C)c1	DT40 TDP1 no CPT inconclusive, TDP1 cell CPT 16µM (no result: Gal4-VP16 FLuc, RORgamma inh, IL-1B inflam inh)
Cc1cc(Cl)ccc1NC(=S)NCc1ccccc1Cl	DT40 TDP1 no CPT 26µM, Gal4-VP16 FLuc 4µM, RORgamma inh 5µM, TDP1 cell CPT inconclusive
O=C(CCn1ccc2cc(S(=O)(=O)N3CCCCC3)ccc21)N1CCOCC1	none (no result: DT40 TDP1 no CPT, Gal4-VP16 FLuc, RORgamma inh, TDP1 cell CPT, IL-1B inflam inh)
O=S(=O)(Nc1cccc2cccnc12)c1ccc(F)c(F)c1F	none (no result: DT40 TDP1 no CPT, Gal4-VP16 FLuc, RORgamma inh, TDP1 cell CPT, IL-1B inflam inh)
Cc1ccccc1CSc1nnc(-c2cccs2)n1Cc1ccco1	DT40 TDP1 no CPT 23µM, TDP1 cell CPT inconclusive
C=CCSc1nnc(NC(=O)c2cc(=O)c3cc(C)c(C)cc3o2)s1	none (no result: DT40 TDP1 no CPT, Gal4-VP16 FLuc, RORgamma inh, TDP1 cell CPT, IL-1B inflam inh)
CCCCCCCN1C(N(C)C)=NC[C@@H]1Cc1ccccc1	DT40 TDP1 no CPT 9.2µM, TDP1 cell CPT 12µM, IL-1B inflam inh inconclusive (no result: Gal4-VP16 FLuc, RORgamma inh)
C#CCOCCOCCOCCNc1nc(N2CCN(C(=O)CCCCCCCCCCNC(=O)[C@@H](CCC(=O)O)n3cc(CCCCCN)nn3)CC2)nc(N2CCN(C(=O)CCCCCCCCCCNC(=O)[C@H](CO)n3cc(CCCSC)nn3)CC2)n1	TDP1 cell CPT 13µM, IL-1B inflam inh -56 (no result: Gal4-VP16 FLuc, RORgamma inh)
CC(C)(C)c1ccc(-c2nnc(SCC(=O)N3CCOCC3)n2C2CCCCC2)cc1	none (no result: DT40 TDP1 no CPT, Gal4-VP16 FLuc, RORgamma inh, TDP1 cell CPT, IL-1B inflam inh)
CCOC(=O)c1sc(NC(=O)CSc2nc3c(cc2C#N)CCCCCC3)c(C#N)c1C	DT40 TDP1 no CPT 26µM, TDP1 cell CPT 16µM
O=C(CSc1nnc(Cn2nnc3ccccc32)o1)Nc1ccc(Cl)cc1	none
CCOC(=O)c1sc(NC(=O)CSc2n[nH]c(-c3ccc(Cl)cc3Cl)n2)c(C#N)c1C	DT40 TDP1 no CPT 16µM, Gal4-VP16 FLuc inconclusive, RORgamma inh 11µM, TDP1 cell CPT inconclusive
Cc1nc(-c2ccccc2)sc1C(=O)NN	Gal4-VP16 FLuc 11.2µM, RORgamma inh 12.6µM
CCOc1ccc(C(=O)NNC2CC(=O)N(Cc3ccc(Cl)cc3)C2=O)cc1OC (stereo unspecified)	Gal4-VP16 FLuc 1.26µM, RORgamma inh 3.16µM
C#CCOc1ccc(-c2nnc3n2N=C(c2ccc(OC)c(OCC(C)=O)c2)CS3)cc1	none (no result: DT40 TDP1 no CPT, Gal4-VP16 FLuc, RORgamma inh, TDP1 cell CPT, IL-1B inflam inh)
CC(=O)NC12CC3CC(C1)CC(C(=O)NCCNC(=O)c1ccc(Cl)cc1)(C3)C2	none (no result: DT40 TDP1 no CPT, Gal4-VP16 FLuc, RORgamma inh, TDP1 cell CPT, IL-1B inflam inh)
COc1ccccc1Cc1c(-c2ccc(Cl)cc2)nc2c(C)cc(Br)cn12	DT40 TDP1 no CPT 7.3µM, TDP1 cell CPT 6.5µM (no result: Gal4-VP16 FLuc, RORgamma inh)
